ST2 IL33 inh – IL1RL1 inhibition. AlphaLISA ST2-Fc/biotin-IL-33 interaction, 1 h. inhibition, % for hits at 17 µM. actives 2.3% (n = 78,000). AID 1259354; in the data active = inhibition above about 30%
Target sequence (Q01638 whole entry, looked up): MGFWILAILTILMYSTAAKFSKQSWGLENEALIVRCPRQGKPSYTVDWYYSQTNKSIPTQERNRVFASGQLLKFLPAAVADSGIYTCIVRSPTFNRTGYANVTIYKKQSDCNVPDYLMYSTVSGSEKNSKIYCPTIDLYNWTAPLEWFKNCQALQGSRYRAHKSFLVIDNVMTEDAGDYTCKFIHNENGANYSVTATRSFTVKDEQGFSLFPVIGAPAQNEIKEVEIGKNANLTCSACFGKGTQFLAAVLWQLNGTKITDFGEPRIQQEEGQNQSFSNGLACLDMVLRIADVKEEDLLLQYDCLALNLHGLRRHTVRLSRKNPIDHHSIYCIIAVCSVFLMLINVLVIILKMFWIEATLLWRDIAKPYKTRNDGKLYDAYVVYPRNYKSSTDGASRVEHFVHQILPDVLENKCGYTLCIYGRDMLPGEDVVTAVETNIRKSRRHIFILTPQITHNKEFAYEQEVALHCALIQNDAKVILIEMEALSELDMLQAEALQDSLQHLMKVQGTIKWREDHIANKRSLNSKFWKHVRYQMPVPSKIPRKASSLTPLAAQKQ
Starred values were filed as active, the others as inactive; i = inactive. This excerpt belongs to a sample that is enriched for hits.

SMILES | ST2 IL33 inh
O=C(c1ccc(=O)[nH]c1)N1[C@H]2CCNC[C@@H]1CC2 | i
COc1ccccc1CN1CCN(c2ccccc2)CC1 | i
CCCCc1nc2ccccc2c(=O)n1-c1ccccc1 | i
COc1ccccc1[C@@H]1CN(C(=O)Cn2nccc2C)[C@@H]2C3CCN(CC3)[C@@H]21 | i
O=C1OC(c2ccccc2)=N/C1=C\N1CC2CC(C1)c1cccc(=O)n1C2 (stereo not given) | i
CC1(C)[C@H]2CC=C(CN3CCC(O)CC3)[C@@H]1C2 | i
C=CCN(C)C[C@H]1CN2CC[C@H]1C[C@@H]2CNC(=O)c1ccco1 | i
Cc1ccc(N2CCN(Cc3c(F)cccc3Cl)CC2)cc1 | 36.0%*
CN1CCN(c2ccc(F)cc2[N+](=O)[O-])CC1 | i
O=[N+]([O-])c1ccc(N2CCN(Cc3ccc(Br)cc3)CC2)cc1 | i
O=C(CCC(F)(F)F)N1CCCC2(CCNC2)C1 (stereo not given) | i
CN1CCN(Cc2ccco2)CC1 | i
COCCC(=O)N1C[C@@H]2C[C@H](C1)c1ccc(NC(=O)c3ccc(C#N)cc3)c(=O)n1C2 | 35.0%*
COC(=O)[C@H](Cc1ccccc1)NC(=O)c1cn(Cc2c(F)cccc2F)nn1 | i
COc1ccc(C(=O)N2C[C@@H]3C[C@H](C2)c2ccc(NC(=O)C4CC4)c(=O)n2C3)cc1 | i
CC(Nc1ccc([N+](=O)[O-])c2cccnc12)c1ccc(Br)cc1 (stereo not given) | 40.0%*
COCCNC(=O)[C@H]1CN2CCC1C[C@@H]2Cn1cc(-c2cccc(O)c2)nn1 (stereo not given in full) | i
N#Cc1c(Cl)c(Cl)nc(N2CCCNCC2)c1Cl | 43.0%*
Cn1cc(C=C2C(=O)NC(=O)NC2=O)c2ccccc21 | 35.0%*
CN1CCN(Cc2ccccc2[N+](=O)[O-])CC1 | i
CCn1cc(C(=O)N2CCC3(CC2)OCCO3)c2cc(OC)c(OC)cc2c1=O | i
Cc1ccccc1N1CCN(Cc2ccc(O)cc2)CC1 | i
COc1ccc(CN2CCN(c3cccc(C)c3C)CC2)cc1 | i
COCC1(O)C2CN3CCN(C2)CC1(c1ccccc1)C3 (stereo not given) | i

Source: PubChem BioAssay (Paczesny and Yang Labs, IUPUI and University of Michigan)
